Laboratory results published in the supplement of paper PMC9446081.
± gives the standard deviation of the averaged measurements.

Target: MurC (UniProt C4ZRI6)
Assay: relative enzymatic activity vs untreated control (fraction); higher = less inhibition
Settings: 100 µM; incubation time: 2 h at 37 C
Procedure: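 In vitro enzymatic inhibition assays (ProFoldin kits) for 12 purified essential E. coli enzymes or complexes, each treated with 218 active antibacterial compounds at 100 µM for 2 h at 37°C. Read-outs were fluorescence or absorbance (phosphate detection, dye binding), converted to activity via standard curves and expressed relative to untreated DMSO controls.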

Chain of MurC (C4ZRI6 whole entry, looked up): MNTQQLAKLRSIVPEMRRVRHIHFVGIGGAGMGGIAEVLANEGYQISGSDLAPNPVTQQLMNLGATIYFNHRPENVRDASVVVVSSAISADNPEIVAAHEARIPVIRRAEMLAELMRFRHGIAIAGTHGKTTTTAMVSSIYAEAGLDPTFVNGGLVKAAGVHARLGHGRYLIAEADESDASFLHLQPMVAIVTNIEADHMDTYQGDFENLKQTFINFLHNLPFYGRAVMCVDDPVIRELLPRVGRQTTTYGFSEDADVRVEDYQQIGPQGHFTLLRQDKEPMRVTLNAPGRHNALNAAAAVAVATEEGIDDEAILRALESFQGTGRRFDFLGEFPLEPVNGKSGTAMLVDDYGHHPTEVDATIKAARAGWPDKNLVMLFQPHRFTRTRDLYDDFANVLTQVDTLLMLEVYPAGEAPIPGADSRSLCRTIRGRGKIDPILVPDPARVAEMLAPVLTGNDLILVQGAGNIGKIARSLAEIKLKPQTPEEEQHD

Row | SMILES | relative enzymatic activity
1 | CNC1C(O)C(OC2C(N)CC(N)C(OC3OC(C(C)O)C(O)C(O)C3N)C2O)OCC1(C)O (centres undefined) | 1.03 ± 0.029
2 | Cc1nc2c(=O)n(C)c(=O)nc-2n(C)n1 | 1.06 ± 0.095
3 | CN1C(=O)[C@]23CC4=CC=C[C@H](O)[C@H]4N2C(=O)[C@@]1(CO)SS3 | 0.8476 ± 0.0014
4 | O=[N+]([O-])c1ccc(N(CCO)CCO)c2c1no[n+]2[O-] | 0.936 ± 0.055
5 | Cc1c(N)nc([C@H](CC(N)=O)NC[C@@H](N)C(N)=O)nc1C(=O)N[C@H](C(=O)N[C@@H](C)[C@H](O)[C@@H](C)C(=O)N[C@@H](C(=O)NCCc1nc(-c2nc(C(=O)NCCC[S+](C)C)cs2)cs1)[C@@H](C)O)[C@@H](O[C@H]1O[C@H](CO)[C@H](O)[C@@H](O)[C@H]1O[C@H]1O[C@H](CO)[C@@H](O)[C@H](OC(N)=O)[C@@H]1O)c1c[nH]cn1 | 0.895 ± 0.017
6 | [O-][n+]1ccccc1[S][Zn][S]c1cccc[n+]1[O-] | 1.21 ± 0.17
7 | CCCCCCCCCCCCCCCC[N+](C)(C)C.[Br-] | 0.492 ± 0.29
8 | C[CH2][Hg][S]c1ccccc1C(=O)[O-].[Na+] | 1.17 ± 0.085
9 | O=S(=O)(O)O.Oc1cccc2cccnc12 | 1.08 ± 0.015
10 | CCn1cc(C(=O)[O-])c(=O)c2cc3c(cc21)OCO3.[K+] | 0.977 ± 0.032
11 | Oc1cc(Cl)ccc1Oc1ccc(Cl)cc1Cl | 1.2 ± 0.16
12 | CN[C@H]1C[C@@H](N)[C@H](O)[C@@H](O[C@@H]2O[C@H](CO)[C@H](O)[C@@H]3O[C@@]4(O[C@H]23)O[C@H]([C@@H](N)CO)[C@H](O)[C@H](O)[C@H]4O)[C@@H]1O | 1.04 ± 0.017
13 | COP(=S)(OC)Oc1cc(Cl)c(Cl)cc1Cl | 1.08 ± 0.024
14 | CN(C)[C@@H]1C(=O)[C@@H](C(N)=O)C(=O)[C@@]2(O)C(=O)[C@H]3C(=O)c4c(O)ccc(Cl)c4[C@@](C)(O)[C@H]3C[C@@H]12 | 1.08 ± 0.068
15 | CCCCCCCCCCCCCCCC[n+]1ccccc1 | 0.754 ± 0.24
16 | CC(=O)Oc1ccc(Cl)c2cccnc12 | 1.03 ± 0.041
17 | Cn1ncnc2c(=O)n(C)c(=O)nc1-2 | 0.99 ± 0.11
18 | O=C1C=C2C(=CCOC2O)O1 (centres undefined) | 1.06 ± 0.07
19 | Cc1c(N)nc([C@H](CC(N)=O)NC[C@@H](N)C(N)=O)nc1C(=O)N[C@H](C(=O)N[C@@H](C)[C@H](O)[C@@H](C)C(=O)N[C@@H](C(=O)NCCc1nc(-c2nc(C(=O)NCCC[S+](C)C)cs2)cs1)[C@@H](C)O)[C@@H](O[C@H]1O[C@H](CO)[C@H](O)[C@@H](O)[C@H]1O[C@H]1O[C@H](CO)[C@@H](O)[C@H](OC(N)=O)[C@@H]1O)c1cnc[nH]1 | 0.849 ± 0.025
20 | O=[N+]([O-])C(Br)(CO)CO | 1.11 ± 0.12
21 | CN(C)[C@@H]1C(=O)C(C(N)=O)=C(O)[C@@]2(O)C(O)=C3C(=O)c4c(O)cccc4[C@](C)(O)[C@H]3C[C@@H]12 | 1.017 ± 0.0095
22 | CC(=O)[O][Hg][c]1ccccc1 | 1.69 ± 0.032
23 | CCCCCCCCCCCCCCCC[n+]1ccccc1.[Cl-] | 0.264 ± 0.051
24 | CN(C)[C@@H]1C(=O)[C@H](C(N)=O)C(=O)[C@@]2(O)C(=O)[C@@H]3C(=O)c4c(O)cccc4[C@@](C)(O)[C@H]3C[C@@H]12 | 1 ± 0.031
